Laboratory results from PubChem BioAssay.
Where “and” joins values, the source holds several entries; their conditions need not be identical. Identical values can stand only once. Calls of active or inactive are those of the source.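 Rule for the calls, unless noted: active = thallium flux through the channel raised or lowered by more than 3 SD from vehicle-only wells, actives on both sides; inactive = the rest.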

What was measured:
[1] = Wnt pathway potentiators raising nuclear beta-catenin – imaging, WNT3A-conditioned medium, mouse C2C12, NPC library, primary screen (AID 1117326; in the data active = nuclear beta-catenin stimulation mostly above about 4.2%, no sharp cut-off; inactive = mostly below about 10%); settings: stronger effect = higher value
[2] = stimulators of insulin release from INS-1E, primary screen, cell-based, 5 mM glucose, NPC library (AID 1117329;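 active = compound raises insulin release from rat beta cells at 5 mM glucose, no numeric limit stated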); settings: rat INS-1E insulin secretion, at 10 µM, stronger effect = higher value
[3] = growth inhibition of GSK3B-pretreated HCT116 cells – cell-based, CellTiter-Glo, 0.2 to 20 µM (AID 1117336;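 active = compounds lowering colon cancer cell viability after pretreatment blocking the GSK3B kinase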); settings: HCT116 viability after GSK3B inhibitor, at 20 µM, stronger effect = higher value
[4] = inhibition of endothelial tube formation, primary screen, imaging, VEGF stimulated, CD31 staining, tube area, NPC library (AID 1117340;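 active = compound that reduces growth-factor-driven endothelial tube area in a mixed cell culture, no cutoff stated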); settings: VEGF-stimulated ADSC/ECFC co-culture, at 10 µM, stronger effect = higher value
[5] = GLP1 release stimulators, primary, NCI-H716, NPC library (AID 1117341;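 active = compound raises GLP1 secretion from the human gut endocrine cells, with no numeric limit stated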); settings: NCI-H716 cells, at 10 µM, stronger effect = higher value
[6] = HCT116 colon cancer cell growth inhibition, primary screen, CellTiter-Glo luminescence, NPC library (AID 1117342;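 active = compounds that lower survival of HCT116 colon cancer cells in the luminescence readout, no numeric limit stated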); settings: at 20 µM (top of the series)
[7] = reduced SW480 viability measured with CellTiter-Glo, NPC library, primary (AID 1117343;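 active = compounds that lower viability of the colon cancer cells in the luminescence readout, with no numeric limit stated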); settings: CellTiter-Glo luminescence; at 20 µM (top of the series)
[8] = NPC library primary testing for decreased DLD-1 cell viability via CellTiter-Glo (AID 1117346;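 active = compounds that lower survival of DLD-1 colon cancer cells in the luminescence readout, no cutoff given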); settings: DLD-1 viability, CellTiter-Glo luminescence; at 20 µM (top of the series)
[9] = biological target: 6-phosphogluconate dehydrogenase, decarboxylating (Homo sapiens) (UniProt P52209); assay: inhibition of human phosphogluconate dehydrogenase – biochemical, recombinant enzyme, NADPH absorbance, primary screen (AID 1159550;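 active = at least 20% inhibition of 6-phosphogluconate dehydrogenase activity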); settings: recombinant 6PGD, NADPH absorbance 341 nm; at 10 µM; stronger effect = higher value
[10] = modulation of C. elegans fzo-1 (AID 1259413; call rule not given here;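 note: fzo-1 mutant C. elegans worms in liquid wells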); settings: C. elegans fzo-1 modulator screen, mean read-out; stronger effect = higher value
[11] = EMT-state selective cytotoxicity in co-culture – imaging, PC-3E GFP, TEM4-18 mCherry, primary screen (AID 1345086;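 active = compounds killing one labelled cell type while sparing the other, by normalised counts and ratio limits, not self-fluorescent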;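 for all read-outs here: cells exposed to compound for 72 h before imaging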;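 for red/green cell ratio (normalised): normalised mesenchymal count divided by normalised epithelial count so high means epithelial killing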); settings: PC-3E GFP / TEM4-18 mCherry co-culture, imaging cell counts, at 1 µM; for red/green cell ratio (normalised): actives lie on both sides, counts scaled to control wells, 1 = unselective
[12] = MELAS cybrid and Rieske KO viability enhancers – cell-based, MELAS cybrids, Rieske KO mouse fibroblasts, CellTiter-Glo, primary screen (AID 1508586;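 active = mean z-score across replicates of 1.96 or higher in either the MELAS or the Rieske mutant cell line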;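 note: z relative to plate mean and SD of compound and empty wells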); settings: low glucose
[13] = biological target: NAD(+) hydrolase SARM1 (Homo sapiens) (UniProt Q6SZW1); assay: blocking NAD cleavage by SARM1 SAM-TIR – cell lysate, NAD-Glo luminescence (AID 1508614;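 active = compound whose remaining NAD level is above about 45 nM, limit read from the data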;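 note: higher remaining NAD means stronger inhibition of SARM1 NADase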); settings: SAM-TIR HEK293T lysate NADase, at 1 µM, stronger effect = higher value
[14] = biological target: Mitogen-activated protein kinase 7 (Homo sapiens) (UniProt Q13164); assay: Gal4-ERK5 driven luciferase induction – cell-based, HTS, primary screen (AID 1508626;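 active = luciferase signal above three times the same-plate solvent-only control wells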;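 note: luciferase driven by Gal4-ERK5 fusion binding five Gal4 sites before minimal TATA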); settings: HeLa Gal4-ERK5 transactivation, 18 h, at 5 µM, stronger effect = higher value
F380Y = assay: BK channel mutant inhibitors and activators – cell-based, U2OS BacMam, thallium flux, beta subunits, selectivity assay, profiling panel (AID 1259406); settings: U2OS BacMam BK variants, at 30 µM;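 note: initial slope of Thallos dye fluorescence rise after thallium is added; log ratio against the mean of 0.3% DMSO vehicle wells on the same plate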
F380Y/beta1 = assay: as above; settings: U2OS BacMam BK variants, at 30 µM
F380Y/beta2Delta = assay: as above; settings: U2OS BacMam BK variants, at 30 µM
[15] = viability loss with induced miR-34 in A549 – imaging, A549 dox-inducible miR-34, nuclei and caspase counts, primary screen (AID 1347080;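 active = compounds whose cell count with miR-34 switched on is under 0.7 times the count with it off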); settings: A549 miR-34 inducible, Hoechst nuclei count, 48 h
[16] = measured here: epithelial PC-3E GFP cell survival
[17] = measured here: mesenchymal TEM4-18 mCherry cell survival
[18] = MELAS cybrid survival, CellTiter-Glo 48 h, stronger effect = higher value
[19] = Rieske KO mouse fibroblast survival, CellTiter-Glo 72 h
[20] = stronger effect = lower value, cell number ratio, induced over uninduced
[21] = measured here: relative caspase fold change +Dox/-Dox
[22] = measured here: total cells with miR-34 induction, stronger effect = lower value
[23] = measured here: total cells without miR-34 induction

Chain of 6-phosphogluconate dehydrogenase, decarboxylating (Homo sapiens) (P52209 whole entry, looked up): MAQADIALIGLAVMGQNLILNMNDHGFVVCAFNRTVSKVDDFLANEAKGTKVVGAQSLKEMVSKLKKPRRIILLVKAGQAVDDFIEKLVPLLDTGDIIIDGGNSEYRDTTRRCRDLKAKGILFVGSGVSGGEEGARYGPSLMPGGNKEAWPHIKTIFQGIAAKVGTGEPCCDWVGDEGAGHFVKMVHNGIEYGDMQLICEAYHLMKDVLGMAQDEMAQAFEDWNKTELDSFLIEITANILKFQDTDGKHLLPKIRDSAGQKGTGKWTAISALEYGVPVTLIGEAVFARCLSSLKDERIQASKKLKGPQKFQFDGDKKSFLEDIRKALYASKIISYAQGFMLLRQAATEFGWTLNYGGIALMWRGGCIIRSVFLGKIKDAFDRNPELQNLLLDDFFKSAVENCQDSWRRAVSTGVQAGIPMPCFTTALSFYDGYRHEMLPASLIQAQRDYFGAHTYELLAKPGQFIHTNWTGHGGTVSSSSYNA
Chain of NAD(+) hydrolase SARM1 (Homo sapiens) (Q6SZW1 whole entry, looked up, the tested form may be a part): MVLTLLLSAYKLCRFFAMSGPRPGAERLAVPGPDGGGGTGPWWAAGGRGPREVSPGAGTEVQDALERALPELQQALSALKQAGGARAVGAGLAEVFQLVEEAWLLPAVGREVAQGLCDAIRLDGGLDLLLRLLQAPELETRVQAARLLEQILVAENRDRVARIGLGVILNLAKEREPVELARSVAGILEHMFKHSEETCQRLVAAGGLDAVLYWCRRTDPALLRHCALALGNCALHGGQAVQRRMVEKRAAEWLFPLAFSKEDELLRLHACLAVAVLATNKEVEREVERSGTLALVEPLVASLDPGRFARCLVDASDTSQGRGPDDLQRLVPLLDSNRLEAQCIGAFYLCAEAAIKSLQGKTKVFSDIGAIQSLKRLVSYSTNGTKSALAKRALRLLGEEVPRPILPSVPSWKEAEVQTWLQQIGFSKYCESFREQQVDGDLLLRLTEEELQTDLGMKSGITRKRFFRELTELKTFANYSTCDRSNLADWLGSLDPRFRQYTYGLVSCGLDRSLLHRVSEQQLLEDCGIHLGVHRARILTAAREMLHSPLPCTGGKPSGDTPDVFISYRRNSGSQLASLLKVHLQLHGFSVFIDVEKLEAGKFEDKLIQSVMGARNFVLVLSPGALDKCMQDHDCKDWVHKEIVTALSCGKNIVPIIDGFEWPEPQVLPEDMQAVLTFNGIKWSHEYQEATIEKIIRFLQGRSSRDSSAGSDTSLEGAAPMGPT
Chain of Mitogen-activated protein kinase 7 (Homo sapiens) (Q13164 whole entry, looked up, the tested form may be a part): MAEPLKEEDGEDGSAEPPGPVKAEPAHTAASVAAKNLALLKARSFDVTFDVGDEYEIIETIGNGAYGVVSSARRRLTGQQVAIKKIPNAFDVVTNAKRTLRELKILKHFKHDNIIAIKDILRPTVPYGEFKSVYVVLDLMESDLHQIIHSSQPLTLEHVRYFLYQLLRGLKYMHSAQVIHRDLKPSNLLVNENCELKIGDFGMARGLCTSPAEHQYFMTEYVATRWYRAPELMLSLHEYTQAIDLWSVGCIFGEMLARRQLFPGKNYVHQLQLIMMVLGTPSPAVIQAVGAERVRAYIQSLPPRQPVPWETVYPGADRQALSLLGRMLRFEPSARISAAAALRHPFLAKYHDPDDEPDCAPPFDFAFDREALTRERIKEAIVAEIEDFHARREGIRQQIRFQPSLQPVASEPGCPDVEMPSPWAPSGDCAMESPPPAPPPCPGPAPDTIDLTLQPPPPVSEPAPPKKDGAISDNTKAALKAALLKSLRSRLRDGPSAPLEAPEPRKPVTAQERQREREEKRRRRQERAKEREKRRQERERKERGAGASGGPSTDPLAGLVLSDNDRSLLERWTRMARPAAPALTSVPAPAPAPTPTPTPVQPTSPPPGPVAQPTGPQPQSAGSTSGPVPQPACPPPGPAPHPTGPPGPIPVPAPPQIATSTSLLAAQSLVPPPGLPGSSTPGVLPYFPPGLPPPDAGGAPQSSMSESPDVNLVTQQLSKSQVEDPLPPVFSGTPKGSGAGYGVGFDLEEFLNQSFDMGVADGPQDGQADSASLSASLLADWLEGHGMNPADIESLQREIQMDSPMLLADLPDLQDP

For NS(=O)(=O)c1cc2c(cc1Cl)NC=NS2(=O)=O, the nuclear beta-catenin stimulation ([1]; at 10 µM) was -0.3% (inactive), the nuclear beta-catenin stimulation ([1]; stimulation, at 2 µM) was 3% and the insulin secretion stimulation [2] was -0.7% (inactive). The viability decrease [3] was -4.3% (inactive), the tube area decrease [4] was 3.2% (inactive) and the GLP1 secretion stimulation [5] was 1.5% (inactive). For the same compound, the inhibition of viability [6] was -1.55% (inactive), the viability decrease (inhibition) [7] was 5.5% (inactive) and the viability decrease (inhibition) [8] was -6.2% (inactive). For the same compound, the inhibition [9] was 11.5% (inactive), the mean signal [10] was 245 (inactive) and the red/green cell ratio (normalised) [11] was 1.16 (inactive). The normalised cell number [11, 16] was 0.39, the normalised cell number [11, 17] was 0.45 and the z-score [12, 18] was -0.0786 (inactive) and 0.00114 (inactive). The z-score [12, 19] was 0.72 and -0.309, the remaining NAD [13] was 10 nM (inactive) and the luciferase signal [14] was 52 AU (inactive). The log fold change Tl+ flux (F380Y) was 0.0512 (inactive), the log fold change Tl+ flux (F380Y/beta1) was 0.0165 (inactive) and the log fold change Tl+ flux (F380Y/beta2Delta) was -0.00499 (inactive).
With CN1CCCC(n2nc(Cc3ccc(Cl)cc3)c3ccccc3c2=O)CC1 (stereo unspecified) the nuclear beta-catenin stimulation ([1]; at 10 µM) was 1.5% (inactive), the nuclear beta-catenin stimulation ([1]; stimulation, at 2 µM) was 1.7% and the insulin secretion stimulation [2] was 5.8% (inactive). For the same compound, the viability decrease [3] was -40.4% (inactive), the tube area decrease [4] was 21.5% (inactive) and the GLP1 secretion stimulation [5] was 5.5% (inactive). For the same compound, the inhibition of viability [6] was 64.8% (active), the viability decrease (inhibition) [7] was -0.2% (inactive) and the viability decrease (inhibition) [8] was 37.8% (inactive). The inhibition [9] was 6.29% (inactive), the mean signal [10] was 269 (inactive) and the red/green cell ratio (normalised) [11] was 0.89 (inactive). The normalised cell number [11, 16] was 1.16, the normalised cell number [11, 17] was 1.03 and the fold change [15, 20] was 0.849 (inactive) and 0.93 (inactive) and 0.906 (inactive). For the same compound, the fold change [15, 21] was 1.32 and 0.694 and 6.18, the cell count [15, 22] was 5140 and 8770 and 9440 and the cell count [15, 23] was 6060 and 9430 and 10400. For the same compound, the z-score [12, 18] was -0.451 (inactive) and -0.0693 (inactive), the z-score [12, 19] was 0.19 and 0.396 and the remaining NAD [13] was 10 nM (inactive). For the same compound, the luciferase signal [14] was 88 AU (inactive), the log fold change Tl+ flux (F380Y) was 0.248 (active) and the log fold change Tl+ flux (F380Y/beta1) was 0.109 (active). The log fold change Tl+ flux (F380Y/beta2Delta) was 0.144 (active).
With O=S(=O)(O)CCS the nuclear beta-catenin stimulation ([1]; at 10 µM) was 1.9% (inactive), the nuclear beta-catenin stimulation ([1]; stimulation, at 2 µM) was 1.8% and the insulin secretion stimulation [2] was 1.6% (inactive). The viability decrease [3] was 4.9% (inactive), the tube area decrease [4] was 11.9% (inactive) and the GLP1 secretion stimulation [5] was 2.6% (inactive). The inhibition of viability [6] was -4.57% (inactive), the viability decrease (inhibition) [7] was -2.4% (inactive) and the viability decrease (inhibition) [8] was -8.8% (inactive). The inhibition [9] was 6.93% (inactive), the mean signal [10] was 248 (inactive) and the red/green cell ratio (normalised) [11] was 1 (inactive). The normalised cell number [11, 16] was 1.08, the normalised cell number [11, 17] was 1.09 and the fold change [15, 20] was 0.934 (inactive) and 0.882 (inactive). The fold change [15, 21] was 3.36 and 0.596 and 4.13, the cell count [15, 22] was 9790 and 9090 and 11400 and the cell count [15, 23] was 10500 and 9730 and 12900. The z-score [12, 18] was -0.16 (inactive) and 0.426 (inactive), the z-score [12, 19] was 0.659 and -0.304 and the remaining NAD [13] was 10 nM (inactive). The luciferase signal [14] was 20 AU (inactive), the log fold change Tl+ flux (F380Y) was -0.0468 (inactive) and the log fold change Tl+ flux (F380Y/beta1) was 0.0507 (inactive). For the same compound, the log fold change Tl+ flux (F380Y/beta2Delta) was 0.0371 (inactive).
